Source: PubChem BioAssay
GALK inh: qHTS Assay for Inhibitors of Human Galactokinase (GALK). Purified GALK, Kinase-Glo residual ATP luminescence. hit rate 0.007% among 270,000. P51570. Potency, µM (series often up to 57.5 µM), most hits filed as inhibitors
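Kinase-Glo Plus luminescence measured ATP left after a 1 h room-temperature reaction. The reaction used 5 nM GALK, 100 uM galactose and 35 uM ATP at pH 8.0 (20 mM HEPES, 5 mM MgCl2, 60 mM NaCl, 1 mM DTT, 0.01% BSA).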
rTrxR1 inhibitor: qHTS Assay for Inhibitors of Mammalian Selenoprotein Thioredoxin Reductase 1 (TrxR1): qHTS. Thioredoxin reductase 1, cytoplasmic (Rattus norvegicus), O89049. recombinant rTrxR1, NADPH fluorescence consumption, selenite substrate. Potency, µM (highest dose often 114 µM), actives largely listed as inhibitors. hit rate 1% among 390,000; further: nearly all actives have a fitted effect of over 65% in size
Target sequence (O89049 whole entry, looked up): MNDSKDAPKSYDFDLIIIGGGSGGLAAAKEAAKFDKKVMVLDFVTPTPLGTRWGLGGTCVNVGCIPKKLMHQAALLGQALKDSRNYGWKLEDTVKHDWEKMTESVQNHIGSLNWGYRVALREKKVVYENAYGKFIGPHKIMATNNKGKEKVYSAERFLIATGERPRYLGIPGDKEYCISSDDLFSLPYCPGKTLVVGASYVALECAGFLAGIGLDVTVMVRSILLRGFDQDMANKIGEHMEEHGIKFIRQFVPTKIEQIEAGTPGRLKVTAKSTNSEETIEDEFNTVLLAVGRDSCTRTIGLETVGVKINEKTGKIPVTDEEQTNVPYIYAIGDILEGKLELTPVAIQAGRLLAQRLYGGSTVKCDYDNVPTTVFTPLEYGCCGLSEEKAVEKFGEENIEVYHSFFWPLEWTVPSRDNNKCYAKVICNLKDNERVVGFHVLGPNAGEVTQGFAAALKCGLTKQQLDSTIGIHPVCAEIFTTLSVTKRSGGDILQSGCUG
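Rat TrxR1 (90 nM in the dispensed reagent) was pre-reduced with 400 uM NADPH for 5 min at room temperature, then incubated with compound for 15 min. After 400 uM selenite was added, NADPH fluorescence (Ex 340/Em 450 nm) was followed for 8 min.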
FBPA coupling cs: qHTS Assay for Inhibitors of Fructose-1,6-bisphosphate Aldolase from Giardia Lamblia: Coupling assay counterscreen; hit rate 0.67% among 290,000; coupling enzyme system counterscreen, AmpLite Red fluorescence; AID 2472, 2010; activity change, negative = inhibition, % at 58.2 µM, hits read low; in the data active means activity change below about -30%
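Fluorescence at 525 nm excitation and 598 nm emission measured inhibition of the coupled detection system without aldolase. Compounds (at 57.5 uM final) were preincubated 10 min at room temperature with coupling enzyme reagent before a 20 min substrate/AmpLite Red step.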
USP1 inh: Inhibitors of USP1/UAF1: Primary Screen; recombinant USP1/UAF1, Ub-Rhodamine cleavage fluorescence; hit rate 0.23% among 390,000; AID 743255, 2014; Potency, µM (titrated, usually from 57.1 µM), actives largely listed as inhibitors; Ubiquitin carboxyl-terminal hydrolase 1 (Homo sapiens), O94782; further: nearly all actives have a fitted effect of over 60% in size
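USP1/UAF1 complex (1 nM) preincubated 15 min at room temperature with compound, then Ub-Rho substrate (150 nM final) added. Kinetic fluorescence at 480/540 nm over 6 reads at 60 s intervals; 50 mM HEPES pH 7.8, 0.5 mM EDTA, 0.1 mg/ml BSA, 1 mM TCEP, 0.01% Tween-20.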
TrxR1 substrate: qHTS Assay for Substrates of Mammalian Selenoprotein Thioredoxin Reductase 1 (TrxR1): qHTS; Thioredoxin reductase 1, cytoplasmic (Rattus norvegicus), O89049; purified TrxR1 substrate turnover, NADPH consumption readout; Potency, µM (titrated, usually from 114 µM); hit rate 0.01% among 390,000; AID 588456, 2011; further: nearly all actives have a fitted effect of over 50% in size
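Rat TrxR1, dispensed at 90 nM, was prereduced with 400 uM NADPH (final) for 5 min at ~22 deg C, then incubated with compound 15 min before 400 uM selenite. A first-read NADPH fluorescence drop versus no-compound background flagged substrates.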
Numbers stand for hits; - = inactive; ? = inconclusive; . = no result shown; [ ] = dose if it differs, or a comment. The list is not random: actives were taken first. Their share in the collection is about 1.5%. Unless noted, the call rests on the fitted dose curve; in most records, active means well fitted curve in the direction sought with a large enough effect; inconclusive means small, poorly fitted or top-dose-only effect, or another doubt; inactive means no such curve, though single readings can be large; an effect the other way counts as inactive or inconclusive.

SMILES | GALK inh | rTrxR1 inhibitor | FBPA coupling cs | USP1 inh | TrxR1 substrate
Cc1ccc(-c2nc3cnccn3c2Nc2c(C)cccc2C)o1 | - | 14µM | - | ? | -
O=C(CSc1nnc(Cc2cccs2)n1Cc1ccco1)Nc1cccc(Cl)c1 | - | 25µM | - | - | -
Cc1cc(-c2cc(C)c(N)cc2C)c(C)cc1N | . | - | . | - | -
CCNC(=O)NC(=O)COC(=O)c1ccccc1SCC(=O)NC(=O)NCC | - | 35µM | - | - | -
COc1ccc(/C=C2\C=Cc3ccccc32)cc1OC | . | - | . | . | -
COC(=O)C1=C(C)N(Cc2ccc(OC)cc2)C(=O)/C1=C\c1ccco1 | - | 35.5µM | - | - | -
Cc1cccc(NC(=O)CSc2ccc(-c3ccccn3)nn2)c1C | - | - | - | - | -
COc1ccc(-c2nc3c(c4c2C[C@H](c2ccccc2)OC4)CN(C(=O)NCc2ccco2)CC3)c(C)c1 | . | . | - | . | .
Cc1ccc(S(=O)(=O)N2CCN(c3nc(-n4c(=O)[nH]c5ccccc54)nc4ccccc34)CC2)cc1 | . | - | . | . | -
CS(=O)(=O)c1ccc(NC(=O)COc2ccccc2C(=O)Nc2ccccc2)cc1 | . | - | . | . | -
COc1ccc2c(=O)c3c(=O)n(Cc4ccco4)c(-c4ccco4)nc3oc2c1 | - | 14µM | - | - | -
COc1ccc(NC(=O)c2ccco2)cc1N | - | - | -40.6 | - | -
CCCCCCC#CC1C=CC(OC(C)=O)C(COC(C)=O)O1 (stereo not given) | . | . | - | . | .
O=C(CCCN1C(=O)S/C(=C/C=C/c2ccccc2)C1=O)Nc1ccc(C(=O)O)cc1 | - | 79µM | . | - | -
COc1cc(/C=C\c2ccc(OC)cc2OC)cc(OC)c1 | . | . | - | . | .
CCCCCCC(=O)N(O)C1CC(=O)N(c2ccc(Cl)cc2)C1=O (stereo not given) | - | 11µM | - | - | -
Cc1nnc(N/N=C/c2ccc([N+](=O)[O-])cc2)n1N | - | - | -44.8 | - | -
c1ccc(-c2nc(-n3ccnc3)nc(-n3ccnc3)n2)cc1 | - | - | -51 | - | -
CC1(C)Cc2c(C#N)c(N)sc(=S)c2CS1 | - | 14µM | -44 | - | -
COc1ccc(C)cc1NC(=O)CSc1ccc(-c2ccco2)nn1 | - | 15.8µM | . | - | -
CCOc1ccc2c(c1)nc(SCC(=O)c1cccs1)n2C | - | ? | - | - | -
Cc1ccc(C(=O)NC(=C(Cl)Cl)S(=O)(=O)c2ccc(Cl)cc2)cc1 | - | 31.6µM | - | - | -
O=C(Nc1cccc2nsnc12)c1ccc(-c2cccc(Cl)c2)o1 | . | 35.5µM | -39.8 | - | -
O=C(NC(=S)Nc1ccccc1)c1cccs1 | - | 50µM | - | - | -
Cc1ccccc1-c1cncnc1NCc1cccs1 | . | . | - | . | .
SMILES | GALK inh | rTrxR1 inhibitor | FBPA coupling cs | USP1 inh | TrxR1 substrate
O=C(NCc1ccco1)c1ccccc1-c1ccccc1 | - | - | - | - | -
Oc1ccc(N=Cc2ccc(OCc3ccccc3)cc2)cc1 | - | ? | -32 | 2.8µM | -
Cc1ccc(O)c(C(=O)c2cc(C#N)c(=O)n(-c3c(C)n(C)n(-c4ccccc4)c3=O)c2)c1 | - | - | - | - | -
CC(C)COc1ccc(C(=O)Nc2onc3c2CCCC3)cc1 | . | - | . | ? | -
O=C(NC(=S)NNS(=O)(=O)c1ccccc1)c1cccnc1 | - | 25.1µM | - | - | -
CCCCNC(=O)[C@@H]1CC=C[C@@H]2CCN(CCCC)C(=O)[C@@H]21 | . | - | . | . | -
O=C1c2ccccc2-c2onc3c(N4CCN(C5CCCCC5)CC4)cc(NCCO)c1c23 | . | - | . | 15.8µM | -
Nc1nc(Sc2ccc(C(F)(F)F)cc2[N+](=O)[O-])n[nH]1 | - | - | - | - | -
O=C(NCc1cccnc1)/C(=C\c1ccc(-c2ccc(Br)cc2)o1)S(=O)(=O)c1ccccc1 | - | 32µM | - | - | -
Cc1[nH][nH]c(=O)c1C(c1c(C)[nH][nH]c1=O)c1cn(Cc2ccc(F)cc2)c2ccccc12 | - | ? | -47 | ? | ?
COc1ccc(C(=O)/C=C/c2ccc(N(C)C)cc2)c(OC)c1 | - | - | - | 22.4µM | -
Cc1ccc(C)c(NC(=O)CCN2C(=O)c3ccccc3Sc3ncccc32)c1 | . | 50µM | . | - | -
Cn1ncc([N+](=O)[O-])c1C(=O)N/N=C/c1ccc(F)cc1 | - | - | - | - | -
C1=CN2CC=Cc3cc(/C=C/c4ccnc5ccccc45)cc(c32)C1 | . | ? | . | . | -[0.0914 µM]
COC1=C(OC)C(=O)c2ccccc2C1=O | . | - | . | . | -
CC(C)(C)n1ncc2c(=O)n(Cc3cccc(Cl)c3Cl)cnc21 | . | - | . | . | -
O=C(CCCOc1ccccc1)Nc1nc2ccccc2[nH]1 | - | - | - | - | -
COc1ccc(/C=C(/C(=O)c2cccs2)N2C=CC=CC2=C(C#N)C#N)cc1 | - | 0.112µM | - | - | -
Cc1c(OCC(=O)N2CCC(C(N)=O)CC2)ccc2c3c(c(=O)oc12)CCC3 | . | - | - | - | -
CC1(C)CC(=O)C2=C(C1)NC(Nc1nc3ccccc3o1)=NC2c1cccc(F)c1 (stereo not given) | . | - | . | . | -
CC(C)CN(CC(C)C)c1ccc(/C=C/c2nc3ccccc3s2)cc1 | . | - | . | . | -
CCCCN1CCC[C@H]1CNC(=O)c1cc(C#N)c2ccccc2c1OC | . | . | - | . | .
Cc1cc(C)nc(N/C=C(\C#N)C(=O)c2cccc(CSc3ccccc3)c2)n1 | . | - | . | . | -
CCCSc1cc(NCCOC(C)=O)c([N+](=O)[O-])c2nonc12 | - | - | -39 | - | -
Cc1ccc(C)c(NC(=O)Nc2ccc3c(c2)OCO3)c1 | - | - | . | - | -
SMILES | GALK inh | rTrxR1 inhibitor | FBPA coupling cs | USP1 inh | TrxR1 substrate
Cc1c(C)c2c(OCC(=O)N3CCC(C(=O)O)CC3)cc3c(c2oc1=O)CCC(C)(C)O3 | . | 79.4µM | - | - | -
Cc1ccc(-n2nnnc2CCl)cc1 | - | 14.1µM | - | - | -
O=[N+]([O-])C(=C1Nc2ccccc2N1)C(Cl)=C(Cl)Cl | - | 11µM | - | - | -
CN(C)CCCNc1cc(N2CCN(C3CCCCC3)CC2)c2noc3c2c1C(=O)c1ccccc1-3 | . | - | . | ? | -
COc1ccccc1N(O)C1CC(=O)N(c2ccc(F)cc2)C1=O (stereo not given) | - | 0.891µM | - | - | -
O=C(C#Cc1ccccc1)c1cccc([N+](=O)[O-])c1 | - | 0.1µM | - | - | -
CC(C)(C)n1ncc2c(=O)n(Cc3ccc(C#N)cc3)cnc21 | . | - | . | . | -
COc1ccc(/C=C2\CCC(C3CCCC3)C2=O)cc1 (stereo not given) | - | - | - | - | -
